Screens: PubChem, National Center for Advancing Translational Sciences (NCATS)
Methyltransferases = Primary Screen for Target Class Profiling of Small Molecule Inhibitors of Methyltransferases; calls only at 40 µM; AID 1745853, 2022; purified enzyme, MTase-Glo SAH luminescence; hits give low values; hit rate 3.9% among 25,000; call rule not given here
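Each enzyme was reacted with SAM and its substrate, with compounds tested once at 40 uM; SAH formed was read by MTase-Glo luminescence.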
Large screens that a line does not name were inactive; ! = a repeat was not active. The sample as a whole holds a higher share of hits than the screen did.

Cn1c(=O)c(-c2c(Cl)cccc2Cl)cc2cnc(Nc3cccc(C(=O)O)c3)nc21	none
CC(=O)Nc1c2n(c3ccccc13)CC(C)(C(=O)NC1CCCC1)N(Cc1ccccc1)C2=O (stereo not drawn)	none
CN(C)c1ccc(CN2C(=O)c3cc4ccccc4n3CC2(C)C(=O)NCc2ccccc2)cc1 (stereo not drawn)	none
O=C(NCCN1CCN(c2cccc3ccc(O)cc23)CC1)c1ccc(F)cc1	none
CN1CCN(CCCNC(=O)CCc2nnc3n(Cc4ccccc4Cl)c(=O)c4ccccc4n23)CC1	none
O=C1N=C(N2CCOCC2)CN1c1ccc(Cl)cc1	none
CCCn1ncc(CN2CCCC23CCN(c2ncccn2)CC3)c1C	none
Cc1ccc(C)c(N2CCN(C(=O)CCc3nnc4n(CCC(C)C)c(=O)c5ccccc5n34)CC2)c1	none
O=C(Cn1nc2n(Cc3ccc(F)cc3)c(=O)c3ccccc3n2c1=O)Nc1ccc(Cl)cc1	none
C=CCc1ccc(OC(C)Cc2ccc(OC)c(OC)c2)c(OC)c1 (stereo not drawn)	none
Clc1ccc(C(c2ccc(Cl)cc2)n2cc[n+](CC(OCc3ccc(Cl)cc3Cl)c3ccc(Cl)cc3Cl)c2)cc1 (stereo not drawn)	Methyltransferases active
CCOC(=O)c1cc2n(n1)CC(C)(C(=O)NCc1ccccc1OC)N(Cc1ccccc1F)C2=O (stereo not drawn)	none
CCc1cc2c(cc3n2CC(C)(C(=O)NC2CCCCCC2)N(Cc2ccccc2F)C3=O)s1 (stereo not drawn)	none
Cc1nc(Nc2n[nH]c3c2CN(C(=O)N[C@H](CN(C)C)c2ccccc2)C3(C)C)c2sccc2n1	Methyltransferases active
F[C@@H]1CN(Cc2nccs2)C[C@@H]1OCc1nc2ccccc2o1	none
CC(C)CCN1C(=O)c2ccc(-c3ccccc3)n2CC1(C)C(=O)NC1CCC(C)CC1 (stereo not drawn)	none
CCOc1ccccc1CNC(=O)c1cc2n(n1)CC(C)(C(=O)NC1CCCCC1)N(C)C2=O (stereo not drawn)	none
CCc1ccccc1NC(=O)CSc1nnc2n(CCc3ccccc3)c(=O)c3ccccc3n12	none
C=C1C(=O)O[C@@H]2[C@H]1CCC(C)=C(CCC(=O)O)[C@@]2(C)O	none
Cc1ccc(S(=O)(=O)N2CCc3nc4cc[nH]n4c(=O)c3C2)cc1C	none
Cn1cc(-c2cnn3c(N)c(Br)c(C4CCCNC4)nc23)cn1 (stereo not drawn)	Methyltransferases active
Cn1ccnc1CN[C@@H]1C[C@H](CO)[C@@H](O)[C@H]1O	none
CCCNC(=O)N1CCCCCC1CN1CCCC1 (stereo not drawn)	none
O=C(Cc1ccccc1)OC[C@H]1O[C@H](O[C@H]2O[C@H](CO)[C@@H](O)[C@H](O)[C@H]2O)[C@H](O)[C@@H](O)[C@@H]1O	none
CCOc1ccc(CN2C(=O)c3cc(-c4cccs4)nn3CC2(C)C(=O)NC2CCCCC2)cc1 (stereo not drawn)	none
Cc1cccc(-c2nnc3n(CCc4ccccc4)c(=O)c4ccccc4n23)c1	Methyltransferases active
O=C(NCc1ccnc2[nH]ccc12)c1cc(F)ccc1Br	none
COc1ccccc1CNc1nc2c(-c3ccccc3)nnn2c2ccccc12	none
CCN1C(=O)c2cc(C(=O)NCc3ccc(OC)cc3)nn2CC1(C)C(=O)NC1CCCC1 (stereo not drawn)	none
CC(N)(Cc1ccc(O)c(O)c1)C(=O)O (stereo not drawn)	Methyltransferases active
NC(=O)c1cnc(-c2ccc(C3(N)CCC3)cc2)c(-c2ccccc2)c1	Methyltransferases active
CCOC(=O)C1CCC(CNC(=O)N2CCn3c(C)ccc3C2CC)CC1 (stereo not drawn)	none
COc1ccc2c(c1)N1C(=O)C[C@@]34C=CC[N@+]5([O-])CC[C@H]2[C@H](CC3)[C@@]145	none
COc1ccc(OC)c(CN2CCC3(CC2)Nc2ccccc2NC3=O)c1	none
CC[C@H](C)C(=O)O[C@H]1C[C@@H](C)C=C2C=C[C@H](C)[C@H](CC[C@@H]3C[C@@H](O)CC(=O)O3)[C@H]21	none
C[C@](Cc1ccc(O)c(O)c1)(NN)C(=O)O	Methyltransferases active
CC1(C(=O)NC2CCCCC2)Cn2nc(-c3cccs3)cc2C(=O)N1Cc1ccccc1Cl (stereo not drawn)	none
C[C@@H]1CC[C@]2(C(=O)O[C@@H]3O[C@H](CO)[C@@H](O)[C@H](O)[C@H]3O)CC[C@]3(C)C(=CCC4[C@@]5(C)C[C@@H](O)[C@H](O)C(C)(C)C5CC[C@]43C)C2[C@]1(C)O (stereo partly drawn)	none
O=[S+]1([O-])N(c2ccccc2)C[C@@H](O)[C@]12CCN(Cc1ccc(C(F)(F)F)nc1)C2	none
O=C(NCc1ccncc1)C1CN(Cc2ccccn2)CC12CCOCC2 (stereo not drawn)	none
O=[N+]([O-])c1cccc2c(Br)[nH]nc12	Methyltransferases active
CCCCN1C(=O)c2cc(C(=O)Nc3ccc(Cl)cc3)nn2CC1(C)C(=O)NC1CCCC1 (stereo not drawn)	none
COC(=O)c1cc2n(n1)CC(C)(C(=O)NC1CCCCC1)N(c1ccc(C)c(Cl)c1)C2=O (stereo not drawn)	none
Cn1c(=O)c2ccc(C(=O)NC3CCCC3)cc2n2c(SCc3ccccc3Cl)nnc12	none
CC1(C)CC(CC(=O)N2CCCCC2)(c2ccccc2)CCO1 (stereo not drawn)	none
COc1ccc(C(=O)N2CCCC2)c(OC2CCN(C(=O)C3C=CCN3)CC2)c1 (stereo not drawn)	none
CC[C@H]1CN(C(=O)C(C)(C)C)CC[C@H]1CC(=O)NCc1cccnc1	none
CC(CCc1ccc(O)cc1)NCCc1ccc(O)c(O)c1 (stereo not drawn)	none
CCOc1ccc(-c2cc(NC(=O)c3c(F)cccc3F)c(C(=O)O)s2)cc1	Methyltransferases active
O=C1CC2CCN(Cc3coc(-c4ccccc4)n3)CC2CCN1 (stereo not drawn)	none
CC(c1ccc(-c2cc(N)ncn2)cc1)N1CCCCC1 (stereo not drawn)	none
CCCCCCCC/C=C\CCCCCCCC(=O)NCCc1ccc(O)c(O)c1	none
Cc1ccc(-c2nnn3c2nc(NC2CCCC2)c2ccccc23)cc1	none
Cn1c(Cn2cccn2)nnc1C1CC(Nc2ncnc3sccc23)C1 (stereo not drawn)	none
COc1cc2nc(N3CCN(C(=O)COc4c(OC)cccc4C(C)C)CC3)nc(N)c2cc1OC	none
CC(C)n1cc2cc(C(=O)O)sc2c1	none
Cn1c(=O)c2[nH]c(-c3ccc(S(=O)(=O)O)cc3)nc2n(C)c1=O	Methyltransferases active
CCOC(=O)c1cc2n(n1)CC(C)(C(=O)NCc1ccccc1)N(c1ccc3c(c1)OCO3)C2=O (stereo not drawn)	none
COC(=O)C1=C(C)NC(C)=C(C(=O)OC)C1c1cccc(NC(=O)NCCCN2CCC(c3cccc(OC)c3)CC2)c1	Methyltransferases active!
COc1cccc(C(=O)Cn2nc3n(CC(C)C)c(=O)c4ccc(C(=O)NC5CCCC5)cc4n3c2=O)c1	none
CC1CCCCC1NC(=O)Cn1ccc2cc(S(=O)(=O)N3CCCC3)ccc21 (stereo not drawn)	none
CN1C(=O)[C@H]2CN(Cc3cn[nH]c3-c3ccc(F)cc3)C[C@H]2C1=O	none
